Screening results deposited in PubChem by National Center for Advancing Translational Sciences (NCATS).
DT40 TDP1 CPT: qHTS for Inhibitors of human tyrosyl-DNA phosphodiesterase 1 (TDP1): qHTS in cells in presence of CPT; chicken DT40 Tdp1-/-;hTDP1 cells + 20 nM CPT, ATP luminescence, 48 h; Potency, µM (doses to about 46.2 µM), for inactives: top-dose activity change, negative = growth inhibition, most hits filed as inhibitors; AID 686979, 2013; actives 12% (n = 420,000); further: potency means the concentration at half of the fitted maximal effect; nearly all actives have a fitted effect of over 55% in size
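Cell growth measured by CellTiter-Glo luminescence after a minimum 48 h, 37 C compound exposure with 20 nM CPT in Tdp1-knockout DT40 cells stably expressing hTDP1, seeded 400/well; qHTS titration format.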
12-LOX inh: Primary qHTS assay for inhibitors of human arachidonate 12S-lipoxygenase (ALOX12): Round 2. Polyunsaturated fatty acid lipoxygenase ALOX12 (Homo sapiens), P18054. purified 12hLO, xylenol orange hydroperoxide absorbance. Potency, µM (highest dose often 108 µM), without a hit: at the highest dose activity change, negative = inhibition, most hits filed as inhibitors. actives 1.1% (n = 580,000). AID 1671190, 2021; further: potency means the concentration at half of the fitted maximal effect
Target sequence (P18054 whole entry, looked up): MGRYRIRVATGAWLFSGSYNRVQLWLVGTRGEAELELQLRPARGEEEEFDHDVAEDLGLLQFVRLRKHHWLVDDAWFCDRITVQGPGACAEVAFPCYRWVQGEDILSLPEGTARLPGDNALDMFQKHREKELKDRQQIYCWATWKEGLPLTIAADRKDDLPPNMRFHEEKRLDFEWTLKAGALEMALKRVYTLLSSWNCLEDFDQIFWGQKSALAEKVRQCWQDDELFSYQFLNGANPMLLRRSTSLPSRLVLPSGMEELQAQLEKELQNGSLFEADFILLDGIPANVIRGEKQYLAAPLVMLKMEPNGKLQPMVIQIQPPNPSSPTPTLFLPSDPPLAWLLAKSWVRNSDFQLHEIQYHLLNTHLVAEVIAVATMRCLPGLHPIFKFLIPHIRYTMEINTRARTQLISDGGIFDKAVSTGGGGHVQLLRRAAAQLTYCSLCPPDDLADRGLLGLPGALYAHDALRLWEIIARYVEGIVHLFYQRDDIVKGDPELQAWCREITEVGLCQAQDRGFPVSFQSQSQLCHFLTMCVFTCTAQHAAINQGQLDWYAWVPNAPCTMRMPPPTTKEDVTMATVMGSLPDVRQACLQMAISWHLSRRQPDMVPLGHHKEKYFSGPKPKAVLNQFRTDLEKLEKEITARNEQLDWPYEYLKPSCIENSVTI
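Purified human 12hLO at 150 nM in 25 mM Hepes, 0.01% Triton X-100, pH 7.0, preincubated 15 min at room temperature with compound. Reaction started with 40 uM arachidonic acid, 30 min at room temperature. Hydroperoxide measured by Fe-xylenol orange, 573/405 nm absorbance ratio.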
IL1B secr inh: qHTS for Inhibitors of Inflammasome Signaling: IL-1-beta AlphaLISA Primary Screen | THP-1 LPS/ATP IL-1B secretion, AlphaLISA, 16 h; active compounds read low | activity change, % at 57.5 µM | actives 4.7% (n = 360,000); in the data active means activity change below about -50%; inconclusive means mostly about -30% to -49%
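Secreted IL-1B measured by AlphaLISA bead assay after 16 h compound exposure of THP-1 cells; compounds (final up to 57.5 uM) added 1 h before LPS (250 ng/mL) and ATP (1.25 mM) stimulation; lower signal means less secretion.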
HT1080 IDH1KD tx: qHTS for induction of synthetic lethality in tumor cells producing 2HG: qHTS for the HT-1080-IDH1KD cell line; Potency, µM (highest dose often 46.1 µM), for inactives: at the top dose activity, negative = toxicity, usual class: cytotoxic; HT-1080 IDH1 knockdown viability, ATP luminescence, 48 h; AID 686971, 2013; actives 2% (n = 360,000);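 further: potency means the concentration at half of the fitted maximal effect; 0% = DMSO wells and -100% = cell-free medium wells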
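Cytotoxicity counter-line: IDH1KD HT-1080, 48 h, CellTiter-Glo. Curves classed by r2, magnitude and activity.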
DT40 TDP1 no CPT: qHTS for Inhibitors of human tyrosyl-DNA phosphodiesterase 1 (TDP1): qHTS in cells in absence of CPT; DT40 Tdp1-/- hTDP1 cells, no CPT, ATP luminescence, 48 h; Potency, µM (titrated, usually from 46.2 µM), for the others: at the highest dose activity change, negative = growth inhibition, usual class: inhibitors; actives 15% (n = 420,000); further: potency means the concentration at half of the fitted maximal effect; nearly all actives have a fitted effect of over 55% in size
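Seeded 400 DT40-hTDP1 cells/well (vehicle DMSO, no 20 nM CPT); pinned compounds; ≥48 hr at 37 °C; CellTiter-Glo luminescence as viability measure.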
HT1080NT lethal: qHTS for induction of synthetic lethality in tumor cells producing 2HG: qHTS for the HT-1080-NT fibrosarcoma cell line | actives 1.6% (n = 360,000) | HT-1080-NT fibrosarcoma viability, CellTiter-Glo ATP luminescence, 48 h | Potency, µM (series often up to 46.1 µM), for the others: top-dose activity, negative = less viability, most hits filed as cytotoxic;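 further: NT is the 2HG producing partner of a matched IDH1 knockdown line; potency means the concentration at half of the fitted maximal effect; 0% = DMSO-treated cells and -100% = media-only wells without cells; nearly all actives have a fitted effect of over 55% in size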
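HT-1080-NT; 750 cells/well; 5% FBS RPMI; 48 h compound, 37 degrees C; CellTiter-Glo luminescence; curve fitting and curve-class assignment.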
* hit, by the source's call; ? = inconclusive; / = no result given; [ ] = remark or other dose. Only a selection was taken, and hits are over-represented in it overall. Unless noted, the call rests on the fitted dose curve; in most records, active means well fitted curve in the direction sought with a large enough effect; inconclusive means small, poorly fitted or top-dose-only effect, or another doubt; inactive means no such curve, though single readings can be large; an effect the other way counts as inactive or inconclusive. Unless noted, on the % scale 0 is the no-effect control and ±100 the full control effect.

SMILES | DT40 TDP1 CPT | 12-LOX inh | IL1B secr inh | HT1080 IDH1KD tx | DT40 TDP1 no CPT | HT1080NT lethal
CCNc1nc(SC(C)C(N)=O)nc2ccccc12 (stereo not drawn) | / | 5% | / | / | / | /
O=C1CC(c2ccccc2)N(S(=O)(=O)c2ccccc2)CCCCCCN1 (stereo not drawn) | / | 12% | / | / | / | /
O=C(c1cccc(S(=O)(=O)N2CCN(c3ccc(F)cc3)CC2)c1)N1CCCC1 | ? | 11% | -9 | -9% | ? | -5%
Cc1ccc(/C=C/c2nc3ccccc3n2S(=O)(=O)c2ccc(Br)cc2)cc1 | ? | -30% | / | / | 21µM* | /
CC1CCCN(S(=O)(=O)c2cc3cc(Br)ccc3oc2=O)C1 (stereo not drawn) | / | 8% | / | / | / | /
O=C(/C=C/[C@H]1O[C@@H](n2ccc(=O)[nH]c2=O)[C@H](O)[C@@H]1O)N1CCN(CCc2ccccc2)CC1 | 0% | 0% | 53 | 21% | 13% | 16%
Cc1ccc(C(=O)N(Cc2cccnc2)Cc2cc3cc(C)ccc3n3nnnc23)cc1 | 18µM* | -2% | 3 | 5% | ? | 7%
COc1cc(CNCCSc2nnnn2C)cc(Br)c1OCc1ccccc1 | ? | -4% | -28 | 0% | ? | -2%
CCOc1cc(/C=C/c2cccc[n+]2C)ccc1O | 2% | 84% | 6 | 6% | 15% | 7%
CN(C)c1ccc(C(C(=O)NCC2CCCO2)N(C(=O)c2snc(C(N)=O)c2N)c2ccc3c(c2)OCO3)cc1 (stereo not drawn) | 0% | 1% | -66* | 0% | ? | 4%
CCOC(=O)C(=CNc1ccc(O)c(C(=O)OC)c1)C(=O)OCC | ? | ? | 23 | 10% | -29% | -1%
CCOC(=O)[C@@H](C)N(C(=O)OC(C)(C)C)S(=O)(=O)N(Cc1ccccc1)[C@H](C(=O)OC)C(C)C | 23µM* | 20% | 57 | 3% | ? | 9%
O=C1Cc2ccccc2C(=O)N1c1ccc(F)cc1Cl | ? | ? | -9 | 16% | 16µM* | 22%
c1ccc(Sc2ccncc2)cc1 | 1% | 6% | -25 | 5% | 3% | 1%
Cc1ccc(Nc2n[nH]c(=S)s2)c(C)c1 | -15% | 25µM* | 14 | 1% | ? | 2%
CCn1c(SC(C)C)nnc1-c1cc(-c2ccccc2)sc1N | ? | 0% | -6 | -12% | 16µM* | 0%
Cc1ccc(NC2=NC(c3ccccc3)n3c(nc(C)cc3=O)N2)c(C)c1 (stereo not drawn) | -14% | 3% | -74* | -10% | -7% | 21%
CC(C)COC(=O)c1ccc2c(c1O)C(=O)c1ccccc1C2=O | ? | 0% | -12 | 19% | 23µM* | 4%
COc1ccc(CCC(=O)N2CCN(S(=O)(=O)c3ccc(C)cc3)CC2)cc1 | -19% | -39% | -22 | 0% | -28% | 9%
CC1=NN(c2ccc(Cl)cc2)C(=O)/C1=C\c1cccn1-c1ccc(S(N)(=O)=O)cc1 | ? | -26% | ? | ? | 15µM* | ?
CC(C)OC(=O)CSc1nc2ncc(Cl)cc2[nH]1 | -14% | 9% | ? | -4% | -3% | -3%
CC1C(=O)Nc2ccccc2N1C(=O)c1ccc(O)cc1 (stereo not drawn) | 5% | 0% | -19 | 10% | 5% | 3%
C/C(=N\NC(=O)c1c(Cl)cnn1C)c1ccc(NC(=O)c2ccncc2)cc1 | ? | -2% | 15 | -27% | 21µM* | 1%
C=CCNc1oc(-c2cccc(Cl)c2)nc1C#N | / | -3% | / | / | / | /
COc1ccc(S(=O)(=O)N(C)C[C@H]2Oc3c(NC(=O)C4CC4)cccc3C(=O)N([C@H](C)CO)C[C@@H]2C)cc1 | 16µM* | -19% | 15 | -17% | -15% | 0%
SMILES | DT40 TDP1 CPT | 12-LOX inh | IL1B secr inh | HT1080 IDH1KD tx | DT40 TDP1 no CPT | HT1080NT lethal
CC(C)C(=O)N1Cc2ccccc2CC2(CCCCN2Cc2cccnc2)C1 (stereo not drawn) | / | 10%[6.33 µM] | / | / | / | /
CNC(=O)[C@@H]1CN(C(=O)c2nn(C)c3ccccc23)C[C@H]1CO | / | 2% | / | / | / | /
CC(C)C1Oc2ccccc2N(CC(=O)N(C)C2CCCCC2)C1=O (stereo not drawn) | ? | -5% | -74* | -1% | ? | -5%
COc1cccc(CNC2CCCC2)c1OCc1ccccc1F | / | -16% | / | / | / | /
Cc1cnc(CNc2ncnc3ccc(-c4ccc5c(c4)OCO5)cc23)cn1 | ? | -16% | / | / | ? | /
Cn1cc(S(=O)(=O)N2CCCCC2)cc1C(=O)NCc1ccc(Cl)cc1 | 18µM* | ? | / | / | ? | /
COCCN1C=C(C(=O)OC)C(c2ccccc2C(F)(F)F)C(C(=O)OC)=C1 | ? | 12% | -6 | 18% | ? | 13%
Cc1ccc2cc(CCNC(=O)c3cccc([N+](=O)[O-])c3)c(=O)[nH]c2c1C | 23µM* | 31% | 0 | 18% | 16µM* | 18%
Clc1cccc(Nc2c3c(nc4ncnn24)CCC3)c1 | ? | 14% | 32 | ? | ? | -2%
Cc1oc(-c2cccs2)nc1CC(=O)Nc1cccc(C(=O)N(C)C)c1 | / | 16% | / | / | / | /
O=C(O)CNS(=O)(=O)c1cccc(C(F)(F)F)c1 | / | 26% | / | / | / | /
Cc1nn(Cc2ccccc2)c(Cl)c1/C=C1\NC(=S)NC1=O | ? | 0% | -64* | -22% | 4% | 0%
CN(C)c1ccc(C=c2c3ccccc3n3c2cc(-c2ccc(Cl)cc2)[n+]3C)cc1 | 4.1µM* | 45µM* | -119* | ? | 4.6µM* | ?
COCCNC(=O)c1cc(-c2ccccc2)sc1N | ? | ? | -11 | 16% | ? | 4%
Cc1ccccc1Cn1c(=O)n(CCCCC(=O)NCc2ccc3c(c2)OCO3)c(=O)c2ccccc21 | 23µM* | 0% | / | / | ? | /
CCC(CC)C(=O)Nc1cccc(-c2nc3cc(C)ccc3o2)c1 | / | 19% | / | / | / | /
